Sampled rows, rich in hits. Any-hit rate of the full collection: about 4.1%.
DAX1 inh-1: inhibitors of DAX1 repression of SF-1 activated StAR promoter. HEK293T StAR-luciferase reporter, SF-1/DAX-1 repression relief. inhibition, % at 6.8 µM. AID 652010. 370,000 compounds, 1.1% hits;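 active = inhibition above the mean over all tested compounds plus 3 SD, cut at about 3.6% in these data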;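 note: 0% = DAX-1 cells with DMSO and 100% = cells lacking DAX-1 with DMSO; higher inhibition means more luminescence from relief of DAX-1 repression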
DAX1 inh-2: inhibits human nuclear receptor DAX1; 340,000 compounds, 0.99% hits; P51843; HEK293 Gal4-DAX1 luciferase reporter, luminescence; inhibition, % at 6.75 µM;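 active = inhibition above the mean over all tested compounds plus 3 SD, cut at about 4.2% in these data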;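 note: 0% = DAX1-transfected cells with DMSO and 100% = empty-vector control cells with DMSO; inhibition shows as a rise in luminescence from relieved DAX1 repression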
Target sequence (P51843 207-470 limits assumed): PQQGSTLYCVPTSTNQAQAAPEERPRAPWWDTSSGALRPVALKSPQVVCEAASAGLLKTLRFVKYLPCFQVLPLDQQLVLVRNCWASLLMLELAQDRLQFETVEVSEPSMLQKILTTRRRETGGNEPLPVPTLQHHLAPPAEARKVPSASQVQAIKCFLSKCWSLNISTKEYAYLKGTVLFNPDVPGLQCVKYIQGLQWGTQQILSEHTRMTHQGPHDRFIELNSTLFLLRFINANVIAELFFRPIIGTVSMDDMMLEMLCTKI
hcDAF12 agonist: activators of H. contortus DAF-12 nuclear receptor. HEK293 hcDAF-12 lit1-tk-luc reporter, luminescence; 0% DMSO, 100% Δ7-dafachronic acid. activation, % at 6.8 µM. 370,000 compounds, 1.4% hits;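 active = activation above the mean of all tested compounds plus 3 SD, cut at about 5.5% in these data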;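 note: 100% = response to 3 µM Δ7-dafachronic acid high control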
ssDAF12 agonist: activates DAF-12 receptor from parasite S. stercoralis | HEK293 ssDAF-12/GRIP1 lit1-tk-luc reporter, luminescence; % of 3 µM dafachronic acid response | activation, % at 6.8 µM | 370,000 compounds, 1% hits;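 active = activation above the mean over all tested compounds plus 3 SD, cut at about 0.9% in these data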;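 note: 0% = DMSO-only wells and 100% = 3 µM delta7-dafachronic acid wells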
hgDAF-12 ag: activates the H. glycines DAF-12 receptor ligand-binding domain; HEK293 GAL4-hgDAF12 UAS-luciferase reporter, agonist luminescence; normalized to butyrate control; activation, % at 6.8 µM; 370,000 compounds, 1.8% hits; AID 687014;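 active = activation above a cutoff set at the mean of all screened compounds plus 3 SD, cut at about 10% in these data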;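 note: 0% = DMSO wells and 100% = sodium butyrate wells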
LXRb hcDAF ctr: LXR-beta agonism as hcDAF-12 counter-screen | shares compounds with hcDAF12 agonist | HEK293 Gal4-LXR tk-luc reporter, luminescence, 24 h; normalized: DMSO 0%, positive control 100% | activation, % at 6.8 µM | 3,400 tested, under 10 active;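 active = mean percent activation of the reporter above a cutoff set as the average over tested compounds plus their standard deviation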
hcDAF12 conf: confirmation of H. contortus DAF-12 agonists. shares compounds with hcDAF12 agonist. HEK293 hcDAF-12 lit1-tk-luc reporter, luminescence; % of Δ7-dafachronic acid response. activation, % at 6.8 µM. 3,400 compounds, 61% hits;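 active = mean activation across triplicate tests above the threshold derived from the earlier primary screen, cut at about 5.5% in these data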;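 note: 0% = DMSO only wells and 100% = 3 µM Δ7-dafachronic acid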
* hit, by the source's call; nt = no result given.

SMILES	DAX1 inh-1	DAX1 inh-2	hcDAF12 agonist	ssDAF12 agonist	hgDAF-12 ag	LXRb hcDAF ctr	hcDAF12 conf
O=C(N/N=C/c1ccncc1)c1ccccn1	1	2	1	0	6	nt	nt
CCOC(=O)c1cnc(-c2ccccc2)nc1N(C)C	2	3	11*	1	11*	0	9.4*
COC(=O)C1CN(Cc2ccc(OC)cc2)CCS(=O)(=O)N1Cc1cn(Cc2ccc(OC)cc2)nn1 (stereo not given)	0	nt	-2	-1	-3	nt	nt
COC(=O)C1CN(C2CCCC2)CCS(=O)(=O)N1Cc1cn(Cc2ccccc2)nn1 (stereo not given)	0	nt	0	-2	2	nt	nt
c1ccc(Cn2c(SCC3CCCCC3)nnc2-c2cccnc2)cc1	0	nt	0	-2	-1	nt	nt
O=[N+]([O-])c1ccc(Oc2ccc(S(=O)(=O)N3CCOCC3)cc2)cc1	-1	-2	-1	-1	-4	nt	nt
Clc1ccc2oc3c(Cl)ncnc3c2c1	0	-1	8.0*	-1	1	0	4
Oc1ccccc1-c1cc(-c2ccc(F)cc2)n[nH]1	3	11*	19*	4.3*	22*	2	19*
Cc1cccc(NNC(=S)Nc2ccccc2)c1	1	1	11*	0	3	0	5
Cc1cccn2cc(-c3c[nH]c4ccccc34)nc12	3	4.8*	6.9*	0.9*	13*	1	10.0*
c1ccc(N2CC3CCc4ccccc4C3=N2)cc1 (stereo not given)	1	4	12*	1.4*	7	1	12*
O=C(O)Cc1ccc(N=Nc2c(O)c(C(=O)O)cc3ccccc23)cc1	0	1	6.8*	0	10	0	1
O=C(c1ccc(Br)cn1)N1CCC(Oc2cccnc2)CC1	1	nt	-2	-2	0	nt	nt
CCc1nnc(NC(=O)/C=C/c2ccco2)s1	1	0	1	-1	7	nt	nt
COc1ccccc1Cc1c(-c2ccc(OC)c(OC)c2)nc2c3ccccc3ccn12	-3	nt	3	-1	-1	nt	nt
COc1cccc(/C=N\N2CCN(c3ccc(C)cc3)CC2)c1O	0	nt	-2	-1	1	nt	nt
Cc1csc(-c2ccc3cc(Cl)cc(Cl)c3n2)n1	1	nt	10*	0	2	1	11*
COc1ccccc1C(=O)Nc1ccc(N2CCCCC2)cc1	3	3	13*	2.7*	11*	1	14*
c1ccc(-c2nc3ccccc3o2)nc1	1	4	5	0	8	nt	nt
O=C1CC(c2cccs2)Sc2nc3ccccc3n21 (stereo not given)	3	1	7.5*	1.6*	10	1	7.4*
Cc1cnc2c(c1)C(=O)c1ccccc1-2	0	1	2	-1	1	nt	nt
O=C(Nc1ccc2nccnc2c1)c1cnccn1	2	2	6.7*	-1	5	0	2
Cc1ccc(OC(=O)c2oc3ccc(F)cc3c2C)c(C)c1	0	1	8.1*	1	11*	0	3
Brc1ccc(-c2nc3ccccc3s2)s1	1	3	10.0*	1.2*	13*	1	11*
Cc1ccc(S(=O)(=O)CCC(=O)OCC(=O)c2c[nH]c3ccccc23)cc1	-1	0	9.4*	0	5	0	5.8*
SMILES	DAX1 inh-1	DAX1 inh-2	hcDAF12 agonist	ssDAF12 agonist	hgDAF-12 ag	LXRb hcDAF ctr	hcDAF12 conf
CN(C)c1ccc(/C=C/c2ccncc2)cc1	1	0	4	-1	8	nt	nt
CCCN1CCN(C(=S)Nc2ccc([N+](=O)[O-])cc2)CC1	1	-1	9.1*	0	3	0	3
C#CCCC(=O)Nc1sc2c(c1-c1nc3ccccc3s1)CCN(C(C)C)C2	nt	nt	9.7*	0	8	0	2
CCN=C1NN=C(c2cc(C)n(CCc3ccccc3)c2C)CS1	1	0	4	0	1	nt	nt
N#Cc1ccc(/C=C2\CC3(OC(=O)C4CCCCC4)CCCN2C3)cc1 (stereo not given)	1	nt	-3	-1	-1	nt	nt
O=C(C1CCCN1S(=O)(=O)c1cccc([N+](=O)[O-])c1)N1CCN(c2ccccc2)CC1 (stereo not given)	0	nt	-5	-1	-3	nt	nt
O=C(COc1ccccc1[N+](=O)[O-])OCC(=O)N1CCC(Cc2ccccc2)CC1	0	-1	7.6*	-1	-1	0	2
O=C(COc1cccnc1[N+](=O)[O-])N1CCC(Cc2ccccc2)CC1	1	0	-2	-1	0	nt	nt
CC(C)C[C@H]1COc2cc(N3CCSCC3)ccc2S(=O)(=O)N1C	-1	nt	0	-1	-1	nt	nt
COc1ccc(/C=C/S(=O)(=O)NCCc2ccccc2)c(CNC(=O)OC(C)(C)C)c1	-1	nt	-2	-1	4	nt	nt
CC(C)(C)CN1CCN(CC#Cc2ccccc2)CC1CCO (stereo not given)	0	2	7.5*	-1	3	0	5
O=C(NNc1ccccc1Br)C(=O)n1ccc2ccccc21	0	0	7.6*	0	1	0	2
O=C(Nc1ccc2c(c1)OCCO2)c1oc2ccccc2c1NC(=O)C1CC1	1	-1	-1	-2	-2	nt	nt
COc1ccc(-n2c(SCC(=O)NCC3CCCO3)nc3c([nH]c4ccccc43)c2=O)cc1 (stereo not given)	0	0	7.3*	0	3	0	3
CC(=O)Nc1cccc(C(=O)N/N=C/c2c[nH]c3ccccc23)c1	0	1	8.5*	0.9*	9	0	4
COCCn1c(C)cc(C(=O)CSc2nc3ccccc3o2)c1C	2	1	8.4*	0	10	1	4
O=C(Cc1nc2ccccc2[nH]c1=O)c1ccccc1	2	1	8.1*	1.2*	11*	2	9.9*
C=CCNC(=O)CSc1nc2c(c(=O)[nH]1)CCCC2	0	nt	-1	-1	-3	nt	nt
O=C(Nc1nc2ccccc2s1)C1=NN(c2ccccc2)C(=O)CC1	0	0	6.8*	-1	1	0	4
